# Results from publication PMC12136788.
# Whole data set: some 24,000 sequences, median “enrichment r” near 0.99, cut for the highest 2% near 3.7. Only a sample is shown.
# T1: UNK ZnF1-3 (human, UniProt Q9C0B0 31-174)
# T1 sequence: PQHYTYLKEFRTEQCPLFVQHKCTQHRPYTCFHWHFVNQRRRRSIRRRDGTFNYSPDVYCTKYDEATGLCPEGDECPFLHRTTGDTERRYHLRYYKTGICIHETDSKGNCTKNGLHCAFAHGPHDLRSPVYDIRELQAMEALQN
# B1: chr18:56819859:56819860:+_ENSG00000166562_ENST00000588875|hu_mus|FALSE|FALSE (ssRNA)
# RNA: GGGAGUUCUACAGUCCGACGAUCAACCUUGAUUACUCUGUGAACUAUCGGAAUGUCUCUUCCUUCAACCUUAAAAACAACUAUUUCACCAGCUCUGAUGGGGUCCUCCCGGAAAUUCGUGAGGAACAGCAGAUCUCCUCUGUGCAACAGAGGAUUGAGCAUCA
# B2: 224577001_224577121_2655_3pUTR_ENSG00000162923_ENST00000295024|human|control|control (ssRNA)
# RNA: GGGAGUUCUACAGUCCGACGAUCCGGGCAAGGCUAGAAUCCAUGAACCAAGCUGCAAAGAUCUCAAGCUAAAUAAGGCGGAAAGAUUUGGAGAAACAAAAGAAGGAAAUUCUUUCCUAUCCAAUGUAUACUCUUCAGACUAAUCAACAGAGGAUUGAGCAUCA
# B3: chr2:62099399:62099400:-_ENSG00000115484_ENST00000544079|hu_hu|FALSE|FALSE (ssRNA)
# RNA: GGGAGUUCUACAGUCCGACGAUCGUAGGAUUCCAUACCACUCAGUGUUCGUGAAUAUUCAGUUAAUCGUAGGGCCAACUCUAUUUCUGGAGCACCACCUCCUGCAAUAAGAGCCCUCUUCUUCACUAAACAACGAAUAACACACAACAGAGGAUUGAGCAUCA
# B4: chr13:30086970:30086971:-_ENSG00000139514_ENST00000380752|hu_mus|FALSE|FALSE (ssRNA)
# RNA: GGGAGUUCUACAGUCCGACGAUCAGGCCCUGUGUAGGCUGGGGAAGUGUGCUACCACUAGGCUACACGCCUGUCCAGCCCCACUAACUCUUCCAUUCUCAAGAAUCUUCCAAAGCAGAGGAAAGACAGGGCCAUCAGUCUACCCAACAGAGGAUUGAGCAUCA
# B5: 101904251_101904371_108_5pUTR_ENSMUSG00000058655_ENSMUST00000169681|mouse|control|control (ssRNA)
# RNA: GGGAGUUCUACAGUCCGACGAUCGGAGAGAGAACGCAAAGGACCCGGAUGAGGCAGUCACGUGAUUAUAGCGGGCGCGACGGGCUUGGAGACGUGAAACCAGGAGGGGGCGGGGAGCCGAGGACGGAGGCAGAAGGCGGGGCGCAACAGAGGAUUGAGCAUCA
# B6: 125499526_125499646_756_3pUTR_ENSMUSG00000091337_ENSMUST00000164756|mouse|control|control (ssRNA)
# RNA: GGGAGUUCUACAGUCCGACGAUCCUGUGAGACCAAAGAGGAACGAUUUGGUCUUUUUCUCCUCGCGAUUCUCAGGUUUAACACUCCUCCUUCCUCGAUUCUCCUUUUCCACAAUGCAUGGUCAUUCACUGUCCCGUCUUCUAUCAACAGAGGAUUGAGCAUCA
# B7: 19967392_19969057_911_3pUTR_ENSMUSG00000002428_ENSMUST00000002502|mouse|control|control (ssRNA)
# RNA: GGGAGUUCUACAGUCCGACGAUCUCCCAGAAUGGUGGUAGUUCUUUACUGUUCUCUCGUGCGAUCAUCCAAGCUAGAGCUUGUUUUUGGUGUGGAAGCAACGGUGUUUCAAUAGCCUCAGCUGGUUCCAUUUCAACAGUUCUACAACAGAGGAUUGAGCAUCA
# B8: chrX:21990627:21990628:+_ENSG00000102172_ENST00000404933|hu_hu|FALSE|FALSE (ssRNA)
# RNA: GGGAGUUCUACAGUCCGACGAUCCACCCGCCCAGUACUGUCCUGACUCAAUUCUUUCAUUCUUUCCUCUACUUUGUUCAAAAUACUGUCGAUCUCUUCUUUGCCUUGCGCAUCACCAUCAUAACUCUGAAGGUCCAGCAACACCAACAGAGGAUUGAGCAUCA
# B9: chr14:102516957:102516958:+_ENSG00000197102_ENST00000360184|hu_mus|motif|central (ssRNA)
# RNA: GGGAGUUCUACAGUCCGACGAUCCCAUCAACCCUUCCACACCGUUAAGGAUGAAUGAAGGUUAAAUAUUGGGAGUUUCCGGUUCCAGAAAGAGGACUGGAGAAAAGUCUAGCUUUACUCAGUGCACAGAACGGCAACUCCACGCAACAGAGGAUUGAGCAUCA
# B10: chr18:67943652:67943653:+_ENSMUSG00000079614_ENSMUST00000025421|mus_hu|FALSE|FALSE (ssRNA)
# RNA: GGGAGUUCUACAGUCCGACGAUCAGUUGUCCUUUUAACCCAGUGGCUCUGUCCUCGCAGUUUAUCAUUUGAUUCUCCUACUAUUUCUUCCCAUACAGCAGCUGUUCGGUCAAAAGAACAGGAAGCCAAAACCUGCCCAAAUUCCAACAGAGGAUUGAGCAUCA
# B11: chrX:20185780:20185781:-_ENSG00000177189_ENST00000379565|hu_mus|motif|central (ssRNA)
# RNA: GGGAGUUCUACAGUCCGACGAUCUUUGGUUAUAGUAAACAGGACAGCGCUGGCCUCUCGCUCUGAGAAAAACUUCUGUCGGAGAAUCUUAUCCAGCAAUUCACCUCCUUUCAUAAGUUCUGUUACUACAUACACAUAUUUUCCCAACAGAGGAUUGAGCAUCA
# B12: chr11:77843920:77843921:+_ENSMUSG00000037791_ENSMUST00000049167|mus_hu|motif|central (ssRNA)
# RNA: GGGAGUUCUACAGUCCGACGAUCUUUUUUAUAUACAGAAUACAGGAAAGUUUCUGUAAAGUCUAAAACAUUACAAUUACGGUGUACAUUGGUACUGGUUGUGGGGGUGGGAGGAGAGGAGGGAACCAGGGGCAGGAGGAAGAGCAACAGAGGAUUGAGCAUCA
# B13: chr1:167252050:167252051:+_ENSMUSG00000040836_ENSMUST00000111450|mus_mus|motif|central (ssRNA)
# RNA: GGGAGUUCUACAGUCCGACGAUCGGAUACCAUUGAAGACAAGAGCCACAUGGUGGCUUCCCUUUCACAUCCACCAUCUCGGGUCCUCCUGAUGCCCCAGCCACAUCUCCAUCUGCUUCUAACGUGUGCUUUCGAAGCCUCGUUCAACAGAGGAUUGAGCAUCA
# B14: chr12:96259795:96259796:+_ENSG00000139343_ENST00000266735|hu_hu|FALSE|FALSE (ssRNA)
# RNA: GGGAGUUCUACAGUCCGACGAUCAAGGACAUUAUUACACCUUAUUAAAACUUCACCCAGAUGUCCAGACAAAGCUCCAUCUAUGUAUUCUUCUGUAUUUGCAAGCUGCAUGUUCAUGUAGCCAUCUACAGAUACCAGAUAGCCCAACAGAGGAUUGAGCAUCA
# Biological target: T1, UNK ZnF1-3
# Assay: nsRBNS (natural sequence RNA bind-n-seq); RBNS binding buffer (assumed for nsRBNS): 25 mM Tris pH 7.5, 150 mM KCl, 3 mM MgCl2, 0.01% Triton X-100, 500 ug/ml BSA, 20 U/ml SUPERase-In, 4 C; UNK is unkempt and MSI1 is Musashi-1; names of the RNAs are library labels; protein concentration not given here; high values mean tight binding
row,Binder,binding signal
1,B1,0.758 enrichment R
2,B2,1.48 enrichment R
3,B3,1.13 enrichment R
4,B4,1.02 enrichment R
5,B5,3.03 enrichment R
6,B6,0.473 enrichment R
7,B7,0.75 enrichment R
8,B8,0.997 enrichment R
9,B9,1.11 enrichment R
10,B10,1.28 enrichment R
11,B11,0.794 enrichment R
12,B12,1.66 enrichment R
13,B13,0.721 enrichment R
14,B14,0.574 enrichment R
